Source: PubChem BioAssay (The Scripps Research Institute Molecular Screening Center)
A selection: hits, their analogues and other compounds. The true share with any hit is near 3.1%.
Rin1-Abl PPI inh = inhibitors of human Rin1-Abl protein interaction. inhibition, % at 7.35 µM. P00519+Q13671. AID 588664. TR-FRET Rin1/Abl binding, biochemical. hit rate 0.4% among 360,000; in the data active means inhibition above about 5%, passing the limit was not always enough
E coli Lon inh = inhibits E. coli Lon protease | inhibition, % at 7.94 µM | hit rate 0.42% among 360,000 | purified E. coli Lon protease, fluorescence polarization | P0A9M0; in the data active means inhibition above about 13%, passing the limit was not always enough;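 further: 0% = enzyme with probe and DMSO and 100% = no enzyme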
PAFAH1B3 inh = PAFAH1B3 (human) inhibition; recombinant PAFAH1B3, FP-rhodamine probe, fluorescence polarization; inhibition, % at 3.39 µM; hit rate 0.28% among 340,000; AID 492972;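 active means inhibition above the screen-wide average of all tested compounds plus 3 SD, cut at about 25% in these data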;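 further: 0% = enzyme with DMSO only and 100% = wells lacking PAFAH1B3 protein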
Target sequence (Q15102 whole entry, looked up): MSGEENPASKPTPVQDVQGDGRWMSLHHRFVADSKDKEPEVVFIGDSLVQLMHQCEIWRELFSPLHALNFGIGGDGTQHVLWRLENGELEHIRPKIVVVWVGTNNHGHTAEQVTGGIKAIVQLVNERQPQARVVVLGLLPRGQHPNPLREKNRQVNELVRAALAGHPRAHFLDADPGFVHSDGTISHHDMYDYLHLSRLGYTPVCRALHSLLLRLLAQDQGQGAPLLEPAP
PAFAH1B2 FP inh = inhibitors of human PAFAH1B2 | inhibition, % at 3.39 µM | recombinant PAFAH1B2, FP-rhodamine activity probe, fluorescence polarization | hit rate 1.2% among 340,000 | AID 492953;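 active means inhibition above the mean of all tested compounds plus 3 SD, cut at about 24% in these data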;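 further: 0% = enzyme with DMSO and 100% = wells lacking PAFAH1B2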
PAFAH2 inh = PAFAH2 (human) inhibition; recombinant PAFAH2, FP-rhodamine activity probe, fluorescence polarization; inhibition, % at 3.39 µM; hit rate 0.99% among 340,000; AID 492956;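 active means inhibition above the mean over all tested compounds plus 3 SD, cut at about 30% in these data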;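 further: inhibitors block probe labeling of enzyme so polarization drops; 0% = enzyme with DMSO and 100% = wells lacking PAFAH2 protein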
pPAFAH inh = pPAFAH (human) enzyme inhibition; AID 463082; recombinant pPAFAH, FP-rhodamine probe fluorescence polarization; inhibition, % at 3.39 µM; Q13093; hit rate 1.5% among 330,000;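 active means inhibition above the mean inhibition across the screen plus 3 SD, cut at about 25% in these data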;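 further: inhibitors block binding of the rhodamine activity-based probe so polarization drops; 0% = enzyme with DMSO and 100% = wells lacking pPAFAH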
Target sequence (Q13093 whole entry, looked up): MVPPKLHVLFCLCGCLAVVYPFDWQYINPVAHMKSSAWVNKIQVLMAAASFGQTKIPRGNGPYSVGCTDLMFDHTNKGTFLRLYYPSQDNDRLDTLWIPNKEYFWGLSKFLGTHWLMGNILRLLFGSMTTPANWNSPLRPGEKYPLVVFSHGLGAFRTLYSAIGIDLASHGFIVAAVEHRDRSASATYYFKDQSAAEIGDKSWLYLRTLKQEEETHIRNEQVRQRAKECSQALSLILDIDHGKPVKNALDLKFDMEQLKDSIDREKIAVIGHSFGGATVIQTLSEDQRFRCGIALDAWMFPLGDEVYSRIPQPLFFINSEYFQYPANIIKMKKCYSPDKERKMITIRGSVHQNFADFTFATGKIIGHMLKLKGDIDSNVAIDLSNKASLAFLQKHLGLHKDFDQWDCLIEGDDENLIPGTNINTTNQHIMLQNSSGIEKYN
Starred values were filed as active, the others as inactive; x = no result shown.

SMILES | Rin1-Abl PPI inh | E coli Lon inh | PAFAH1B3 inh | PAFAH1B2 FP inh | PAFAH2 inh | pPAFAH inh
CCc1nc2c(oc3ccccc32)c(=O)[nH]1 | -1 | 3 | 5 | 5 | 4 | 4
CC(Oc1ccc2c(-c3ccccc3)cc(=O)oc2c1)C(=O)NC(Cc1c[nH]c2ccc(O)cc12)C(=O)O (stereo unspecified) | -1 | -3 | 7 | 71* | -2 | 15
CC1(C)CC(=O)c2sc(NS(=O)(=O)c3ccc(Cl)cc3)nc2C1 | 2 | -2 | 10 | 17 | 14 | -5
Cc1ccccc1NC(=O)c1sc2nc(N3CCOCC3)c3c(c2c1N)CCCC3 | -10 | -3 | 4 | 3 | -1 | 27*
COc1cccc(C(=O)OCC(=O)Nc2sc3c(c2C(N)=O)CCC3)c1O | 2 | -17 | 5 | 4 | 19 | 28*
CCCNC(=O)c1cccc(S(=O)(=O)N2CC3(C)CC2CC(C)(C)C3)c1 (stereo unspecified) | -3 | 14 | 0 | 26* | 1 | -1
COc1cccc2sc(Nc3nc(-c4ccccn4)cs3)nc12 | 0 | 1 | 14 | 13 | 24 | 28*
O=C(COC(=O)[C@H](Cc1ccccc1)NC(=O)c1cccs1)Nc1ccccc1C(F)(F)F | 0 | 4 | 2 | 6 | 5 | 0
O=C(O)CN1C(=O)/C(=C2\C(=O)N(Cc3ccccc3Cl)c3ccccc32)SC1=S | 2 | -6 | 9 | 26* | 3 | 3
O=C(CS(=O)(=O)c1cn(Cc2ccc(F)cc2)c2ccccc12)N1CCCCC1 | 0 | 3 | 10 | 21 | 12 | 3
O=C(CCS(=O)(=O)c1ccc(Br)cc1)NCCC1=CCCCC1 | 2 | -2 | 10 | 26* | 0 | 1
Cc1nc2c(C(=O)NCCc3ccccc3Cl)c[nH]n2c(=O)c1Cl | -1 | -8 | 7 | 11 | 13 | 25*
N#C/C(=C\c1ccc(O)c([N+](=O)[O-])c1)c1nc2ccccc2s1 | -2 | -47 | 31* | 30* | 44* | x
CCOc1ncccc1C(=O)OCC(=O)Nc1ncc(C(F)(F)F)cc1Cl | -3 | -9 | 0 | -3 | 17 | 27*
COc1ccccc1OCCC(=O)NNC(=O)c1ccccc1F | 6 | 4 | -9 | 5 | 4 | 1
O=C(c1ccc(Oc2ccccc2)cc1)c1nc2c(n1O)CCCC2 | -1 | 3 | 0 | 6 | 3 | 31*
C[C@@H]1O[C@H](C2CCCCC2)Cc2[nH][nH]c(=O)c21 | x | -5 | x | x | x | x
Cc1ccc(-c2nc3c4ccccc4ccn3c2Cc2ccsc2)cc1 | 3 | -6 | x | x | x | x
C=C(C)COc1ccc2c3c(c(=O)oc2c1OCC(=C)C)CCC3 | 1 | 18 | 0 | 6 | 67* | 31*
O=C(NCc1cccnc1)c1cc(Sc2cccc(Cl)c2)nc2ccccc12 | -2 | 0 | -4 | 2 | 10 | 33*
Cc1ccc(S(=O)(=O)N2CCN(C(=O)c3ccco3)CC2)c(C)c1 | -2 | 1 | 5 | -2 | 1 | -4
O=S1(=O)CCOC[C@H](CC2CCCCC2)N1Cc1ccc(Cl)cc1 | 0 | -8 | -1 | 29* | -1 | -2
CCOC(=O)C1=C(C)N=c2s/c(=C/c3ccco3)c(=O)n2C1c1cccc(OC)c1 (stereo unspecified) | x | x | x | x | x | 33*
Cc1c(Cl)ccc2c1NC(=O)C21NC(CCC(N)=O)[C@H]2C(=O)N(c3ccc(Cl)cc3)C(=O)[C@H]21 (stereo partly specified) | -1 | -2 | -4 | -2 | 10 | 25*
CCOc1cc(/C=C2/C(=O)N(c3ccccc3)N=C2C)ccc1OC(=O)c1cccs1 | 12* | 2 | 4 | 7 | 13 | -5
SMILES | Rin1-Abl PPI inh | E coli Lon inh | PAFAH1B3 inh | PAFAH1B2 FP inh | PAFAH2 inh | pPAFAH inh
O=c1[nH]c2ccccc2nc1-c1nnnn1Cc1ccccc1 | x | 0 | x | x | x | x
CCc1nnc(NC(=O)c2ccc(Br)c(S(=O)(=O)N3CCOCC3)c2)s1 | 4 | 8 | 3 | 7 | 7 | 1
COC(=O)CCCC1=CC2=CC(=O)C(C)(OC(=O)c3ccc(Cl)nc3)C(=O)C2=CO1 (stereo unspecified) | x | x | x | x | x | 36*
O=C(CN1CCN(S(=O)(=O)c2ccc(Br)cc2)CC1)N/N=C/c1ccc(Br)s1 | -6 | 3 | 3 | 20 | 7 | 0
COc1cc(C(=O)NNC(=O)c2nn(C)c(=O)c3ccccc23)cc(OC)c1OC | -1 | -7 | 6 | 2 | -5 | 1
CCOc1ccc(N(CC(=O)NCCSCc2ccccc2)S(=O)(=O)c2ccccc2)cc1 | 1 | -2 | -3 | 3 | 1 | 28*
CCc1ccc(NC(=O)C2CCCN(S(=O)(=O)c3cccs3)C2)cc1 (stereo unspecified) | 0 | -2 | -5 | 0 | -3 | 9
O=C(Nc1ccc2c(c1)CCC2)c1ccc(Cl)nc1 | 1 | -5 | 7 | 19 | -5 | 0
O=C(OCC(=O)N1CCN(C(=O)COC(=O)c2ccncc2)CC1)c1ccncc1 | 3 | 3 | -5 | -2 | -4 | 27*
O=C(CNC(=O)COc1ccccc1)NCCN1CCOCC1 | 0 | 0 | 3 | -1 | -9 | 5
CCc1ccc(C(=O)OCC(=O)NC2CCCC2)cc1 | 2 | 10 | 6 | 0 | 82* | 30*
CN(C)S(=O)(=O)c1cccc(NC(=O)c2cccc(N3C(=O)CCC3=O)c2)c1 | 5 | -2 | 0 | 0 | 1 | x
COc1ccc(C(=O)ON=C2CCN(c3ccc([N+](=O)[O-])cc3)CC2)cc1 | -3 | -4 | 3 | 7 | 89* | 5
CNC(=O)COC(=O)/C=C/c1ccc(F)cc1 | -2 | -12 | 1 | 2 | 5 | -2
O=C(O)c1cc(-c2ccccc2Cl)n(-c2ccccc2)n1 | 0 | -1 | 6 | 29* | -7 | 4
CCN1CCN(C(c2cccs2)C(C)NC(=S)NC2CCCCC2)CC1 (stereo unspecified) | -2 | -7 | 7 | 1 | -3 | 34*
CC(=O)CSc1ccc(S(=O)(=O)N2CCN(C)CC2)cn1 | -2 | 2 | 18 | 7 | 4 | 0
CN(C)c1cccc(CNC(=O)c2ccc3nc([C@H]4C[C@H](O)[C@@H](CO)O4)[nH]c3c2)c1 | -3 | -2 | x | x | x | x
COc1cccc(C(=O)Oc2ccc(/C=N/Nc3ccc(C(=O)O)cc3)cc2OC)c1 | -5 | 9 | 11 | 10 | 1 | 28*
Cc1cnc(NC(=O)C2(c3ccccc3)CC2)s1 | 3 | 2 | 7 | 29* | 1 | 3
O=C(NCC(c1ccco1)N1CCCCC1)c1cccc(NS(=O)(=O)c2ccc(Br)cc2)c1 (stereo unspecified) | -2 | -1 | 4 | 30* | -8 | 11
Cc1cc(C)n(-c2ccc(C(=O)OCC(=O)Nc3ccc(Cl)c(S(=O)(=O)N(C)C)c3)cc2)n1 | 0 | 2 | 2 | -1 | 73* | 25*
COC(=O)C(C)Oc1ccc2c3c(c(=O)oc2c1)CCCCC3 (stereo unspecified) | -1 | -9 | -1 | 1 | 3 | 28*
CCCN(C(=O)CSc1cc(-c2ccccc2)c2ccc(OC)cc2n1)C1CCS(=O)(=O)C1 (stereo unspecified) | -5 | -4 | 6 | 0 | -14 | 25*
